Compounds with a hit are over-represented: about 19% of the library has one in this group of screens.
ELG1 DNA repair = blocks ELG1-dependent DNA repair in HEK293T cells; HEK293T ELG1-luciferase reporter, luminescence, 16 h; DNA damage induced by 5-fluorouridine; 2.3% of 330,000 active; AID 504467; Potency, µM (highest dose often 46.1 µM), most hits filed as inhibitors; note: nearly all actives have a fitted effect of over 55% in size
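Cells (2,000 per well) received 5-fluorouridine plus test compound or DMSO and were incubated 16 hr at 37 °C, 5% CO2. Luciferase activity was read by luminescence 30 min after ONE-Glo addition; signal suppression marked inhibition of damage-induced ELG1 function.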
Giardia kill = kills Giardia lamblia; Giardia lamblia trophozoite viability; activity change, % at 7.66 µM, hits read low; 0.15% of 340,000 active; in the data active = activity change below about -80%; inconclusive = between about -30% and that limit;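 note: parasites exposed to compound for two days anaerobically before the ATP read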
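Luminescence from cellular ATP indicates surviving trophozoites (100 cells/well) following 48 hrs anaerobic compound treatment at 37 deg C; signal develops 15-30 min at room temperature.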
TDP1 cell noCPT = qHTS for Inhibitors of human tyrosyl-DNA phosphodiesterase 1 (TDP1): qHTS in cells in absence of CPT. DT40 Tdp1-/- hTDP1 cells, no CPT, ATP luminescence, 48 h. Potency, µM (titrated, usually from 46.2 µM), usual class: inhibitors. 15% of 420,000 active. AID 686978, 2013; note: nearly all actives have a fitted effect of over 55% in size
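DT40 Tdp1-/-;hTDP1 cells, no CPT (DMSO vehicle only), 400 cells/well; compounds pin-transferred; ≥48 hr, 37 °C; CellTiter-Glo 30 min RT dark, luminescence read.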
IL1B secr inh = inhibitors of inflammasome signaling (IL-1 beta secretion) | AID 743279 | activity change, % at 57.5 µM | THP-1 LPS/ATP IL-1B secretion, AlphaLISA, 16 h; stronger effect = lower value | 4.7% of 360,000 active; in the data active = activity change below about -50%; inconclusive = mostly about -30% to -49%
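THP-1 cells pretreated 1 hr with compounds (up to 57.5 uM final), then stimulated with LPS (250 ng/mL final) plus ATP (1.25 mM final); secreted IL-1B measured by AlphaLISA after 16 hr, decreased signal indicating inhibition.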
TDP1 cell CPT = growth inhibition of DT40 Tdp1-/-;hTDP1 cells with camptothecin (screen for TDP1 inhibitors). Potency, µM (highest dose often 46.2 µM), most hits filed as inhibitors. chicken DT40 Tdp1-/-;hTDP1 cells + 20 nM CPT, ATP luminescence, 48 h. 12% of 420,000 active; note: nearly all actives have a fitted effect of over 55% in size
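Chicken DT40 Tdp1-/- cells stably complemented with human TDP1 were seeded at 400 cells/well in medium containing 20 nM camptothecin, exposed to pin-transferred compounds, and grown at 37 °C for at least 48 hr. Viability was read as ATP luminescence.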
TDP1 inh = inhibitors of human tyrosyl-DNA phosphodiesterase TDP1. recombinant TDP1, AlphaScreen DNA substrate cleavage. Q9NUW8. Potency, µM (highest dose often 130 µM), usual class: inhibitors. AID 485290. 0.28% of 350,000 active; note: nearly all actives have a fitted effect of over 40% in size
Target sequence (Q9NUW8 whole entry, looked up): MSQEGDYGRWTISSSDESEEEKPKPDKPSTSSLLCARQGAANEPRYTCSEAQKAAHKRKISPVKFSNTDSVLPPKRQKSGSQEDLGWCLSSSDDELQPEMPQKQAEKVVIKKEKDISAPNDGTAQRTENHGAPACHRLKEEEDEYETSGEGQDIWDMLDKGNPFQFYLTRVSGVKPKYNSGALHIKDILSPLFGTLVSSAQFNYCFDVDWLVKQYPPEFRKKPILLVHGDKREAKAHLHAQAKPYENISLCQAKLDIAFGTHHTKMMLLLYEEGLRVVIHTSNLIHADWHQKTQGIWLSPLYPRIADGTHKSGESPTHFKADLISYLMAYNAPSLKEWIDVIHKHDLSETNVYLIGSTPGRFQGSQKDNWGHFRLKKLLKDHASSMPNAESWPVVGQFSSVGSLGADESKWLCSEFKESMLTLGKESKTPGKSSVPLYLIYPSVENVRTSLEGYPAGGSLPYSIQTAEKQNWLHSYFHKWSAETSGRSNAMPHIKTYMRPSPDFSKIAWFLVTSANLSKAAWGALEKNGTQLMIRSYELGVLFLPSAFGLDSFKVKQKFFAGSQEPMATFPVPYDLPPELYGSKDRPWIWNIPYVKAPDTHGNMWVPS
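Recombinant E. coli-expressed Tdp1 (1 nM) preincubated with compound 15 min at RT, then 5'-biotin/3'-phosphotyrosine-FITC DNA substrate (15 nM) added for 5 min. AlphaScreen beads (10 ug/ml) added, 10 min RT; tyrosine-FITC cleavage read as signal loss.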
Numbers stand for hits; [ ] = another dose, or the depositor's remark. Unless noted, calls come from the whole dose curve; as a rule, active = well fitted curve in the direction sought with a large enough effect; inconclusive = small, poorly fitted or top-dose-only effect, or another doubt; inactive = no such curve, though single readings can be large; an effect the other way counts as inactive or inconclusive.

`Cc1cc(C)n(-c2nc(SCC(=O)O)c3c4c(sc3n2)CCCC4)n1` gave ELG1 DNA repair inactive and TDP1 inh inactive.
For O=C(c1csnn1)N1CCC2(CC1)CN(c1ccccc1)C2 the results were TDP1 cell noCPT inconclusive and TDP1 cell CPT 16µM.
`CN(/C=C/C(=C\C=[N+](C)c1ccccc1)OCCCS(=O)(=O)[O-])c1ccccc1` gave ELG1 DNA repair inactive, Giardia kill inactive, TDP1 cell noCPT inactive, IL1B secr inh inactive, TDP1 cell CPT inactive and TDP1 inh inactive.
`COc1ccc(-c2nn(-c3ccc(F)cc3F)c3c2cnc2ccc(F)cc23)cc1` gave TDP1 cell noCPT inactive, TDP1 cell CPT inactive and TDP1 inh inactive.
For COc1ccccc1-c1cnc(C(O)c2ccc(F)c(C)c2)[nH]1 (stereo not given) the results were TDP1 cell noCPT inactive, IL1B secr inh inactive and TDP1 cell CPT inconclusive.
Screening CCOC(=O)C1C(=O)CC(C)(O)C(C(=O)OCC)C1c1ccc(N(CC)CC)cc1 (stereo not given) returned ELG1 DNA repair inactive, Giardia kill inactive, TDP1 cell noCPT inconclusive, IL1B secr inh inactive, TDP1 cell CPT inactive and TDP1 inh inactive.
NNC(=O)c1ccc(COc2ccc3ccccc3c2)cc1 was read as ELG1 DNA repair inconclusive, Giardia kill inactive, TDP1 cell noCPT 21µM, IL1B secr inh inactive and TDP1 cell CPT inconclusive.
For CCCCN1C=CC(=C2C(=O)c3ccccc3C2=O)C=C1 the results were ELG1 DNA repair inconclusive, Giardia kill -95, TDP1 cell noCPT inconclusive, IL1B secr inh inactive, TDP1 cell CPT inconclusive and TDP1 inh inactive.
For COc1ccc(-c2cc(C#N)nc(N3CCN(C)CC3)n2)cc1 the results were ELG1 DNA repair inconclusive, Giardia kill inactive, TDP1 cell noCPT inconclusive, TDP1 cell CPT inactive and TDP1 inh inactive.
For CCc1nc2ccc(C(=O)NCCC(C)C)cn2c1N(C)Cc1ccc(OC)cc1 the results were TDP1 cell noCPT 16µM, IL1B secr inh inactive and TDP1 cell CPT inconclusive.
Screening Fc1ccc(F)c(NC(=S)NCCc2ccccc2)c1 returned ELG1 DNA repair inactive, Giardia kill inactive, TDP1 cell noCPT 16µM, IL1B secr inh -66, TDP1 cell CPT 16µM and TDP1 inh inactive.
For CCNC(=O)N1CCN(CCCC(c2ccc(F)cc2)c2ccc(F)cc2)CC1 the results were ELG1 DNA repair inactive, Giardia kill inactive, TDP1 cell noCPT 18µM, IL1B secr inh inactive, TDP1 cell CPT 21µM and TDP1 inh inactive.
Screening COc1ccc(CNC(=O)/C=C/[C@H]2O[C@@H](n3cc(C)c(=O)[nH]c3=O)C[C@@H]2O)cc1 returned TDP1 cell noCPT inactive, IL1B secr inh inactive and TDP1 cell CPT inactive.
Screening CCOC(=O)C1(Cc2cccc(Cl)c2)CCCN(C(=O)c2ccc(C)nc2)C1 (stereo not given) returned ELG1 DNA repair inactive, Giardia kill inactive, TDP1 cell noCPT inconclusive, IL1B secr inh inactive and TDP1 cell CPT inconclusive.
Screening O=S(=O)(c1ccc(Oc2ccc(Br)cc2)cc1)N1CCOCC1 returned ELG1 DNA repair inactive, Giardia kill inactive, TDP1 cell noCPT 23µM, IL1B secr inh inactive, TDP1 cell CPT 16µM and TDP1 inh inactive.
For CCc1noc(C)c1C(=O)N1CCN(c2cccc(Cl)c2)CC1 the results were TDP1 cell noCPT inconclusive, IL1B secr inh inactive and TDP1 cell CPT inconclusive.
For CC(=O)N1c2ccc(S(=O)(=O)NCCC(=O)NCCc3ccc(Cl)cc3)cc2CC1C (stereo not given) the results were ELG1 DNA repair inactive, Giardia kill inactive, TDP1 cell noCPT inconclusive, IL1B secr inh inactive, TDP1 cell CPT 16µM and TDP1 inh inactive.
`COc1cc(/C=N/N=C2/NC(=O)C(CC(=O)O)S2)ccc1OCc1ccc(Cl)cc1` (stereo not given) gave ELG1 DNA repair inconclusive, Giardia kill inactive, TDP1 cell noCPT inactive, IL1B secr inh inactive, TDP1 cell CPT inactive and TDP1 inh inactive.
`Cc1c(C(=O)NCc2ccc(F)cc2)sc2nc(-c3ccccc3)cn12` gave TDP1 cell noCPT inconclusive, TDP1 cell CPT 18µM and TDP1 inh inactive.
`CCCNc1nc(OCC(F)(F)F)nc(OCC(F)(F)F)n1` gave ELG1 DNA repair inactive, Giardia kill inactive, TDP1 cell noCPT inactive, IL1B secr inh inactive, TDP1 cell CPT inactive and TDP1 inh inactive.
Screening Cc1cc(C(=O)OCC(=O)N2CCN(C(=O)c3ccco3)CC2)c(C)n1-c1ccc(F)cc1 returned ELG1 DNA repair inconclusive, Giardia kill inactive, TDP1 cell noCPT inconclusive, IL1B secr inh inactive, TDP1 cell CPT inactive and TDP1 inh inactive.
CCCc1cc(=O)oc2cc(C)c(CN3CCCC3)c(O)c12 was read as ELG1 DNA repair inactive, Giardia kill inactive, TDP1 cell noCPT 16µM, IL1B secr inh inactive and TDP1 cell CPT inconclusive.
O=C(Nc1ccc(F)cc1)N1CCN(C/C=C/c2ccccc2)CC1 was read as ELG1 DNA repair inactive, Giardia kill inactive, TDP1 cell noCPT 29.1µM, IL1B secr inh inactive, TDP1 cell CPT inconclusive and TDP1 inh inactive.
Cc1cc(Nc2ccc(C)c(C)c2)n2cnnc2n1 was read as TDP1 cell noCPT inactive, TDP1 cell CPT inactive and TDP1 inh inactive.
COc1ccc(CCNC(=O)c2ccc3c(c2)N(Cc2ccc(Cl)cc2)CCS3)c(OC)c1 was read as TDP1 inh inactive.
For COc1ccc(-c2noc(C3CCCN(S(=O)(=O)c4cccc(Cl)c4)C3)n2)cc1OC (stereo not given) the results were ELG1 DNA repair inconclusive, Giardia kill inactive, TDP1 cell noCPT inconclusive, IL1B secr inh inactive, TDP1 cell CPT inconclusive and TDP1 inh inactive.
For CCC(C)n1cnc2c(c1=O)c1nc3ccccc3nc1n2Cc1ccc(OC)cc1 (stereo not given) the results were ELG1 DNA repair inconclusive, Giardia kill inactive, TDP1 cell noCPT 15µM, IL1B secr inh inactive, TDP1 cell CPT inconclusive and TDP1 inh inactive.
`CN(C1=NS(=O)(=O)c2ccccc21)c1ccc(OC(=O)c2ccccc2F)cc1` gave TDP1 cell noCPT inconclusive, IL1B secr inh inactive and TDP1 cell CPT inactive.

Screening results (PubChem BioAssay)
